Measured values reported in PubChem BioAssay (NCATS).
Inconclusive results are not listed. Calls of active or inactive are those of the source. The call rests on the fitted dose curve; in most records, active means well fitted curve in the direction sought with a large enough effect; inconclusive means small, poorly fitted or top-dose-only effect, or another doubt; inactive means no such curve, though single readings can be large; an effect the other way counts as inactive or inconclusive.

Key:
[1] = biological target: Rap guanine nucleotide exchange factor 3 (Homo sapiens) (UniProt O95398); experiment: Confirmatory qHTS for antagonist of cAMP-regulated guanine nucleotide exchange factor 3 (EPAC1) (AID 1645880); settings: EPAC1 Rap1B-BODIPY-GDP exchange, fluorescence; activity, negative = inhibition: at 115 µM (top of the series);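 further: plate controls were DMSO only for no effect and full effect of the ATA control for full effect; nearly all actives have a fitted effect of over 55% in size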
How it was run: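 Nucleotide exchange uses 100 nM EPAC1, 250 nM RAP1B-BODIPY-GDP and 50 uM GDP, with compounds in a concentration-titration series. After 5 min at room temperature, fluorescence (480 nm ex/540 nm em) is read every 5 min for 30 min. Data are normalized to control ATA and DMSO.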

[2] = biological target: Rap guanine nucleotide exchange factor 3 (Homo sapiens) (UniProt O95398); experiment: Confirmatory qHTS for agonist of cAMP-regulated guanine nucleotide exchange factor 3 (EPAC1) (AID 1645881); further: nearly all actives have a fitted effect of over 75% in size; further: potency means the concentration at half of the fitted maximal effect;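 on activation: EPAC1 catalysed release of BODIPY-GDP from Rap1B seen as fluorescence loss; 100% = effect of cAMP agonist control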
[3] = biological target: Rap guanine nucleotide exchange factor 3 (Homo sapiens) (UniProt O95398); experiment: Counterscreen qHTS for antagonist of cAMP-regulated guanine nucleotide exchange factor 3 (EPAC1) (AID 1645888);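 further: fluorescence loss as bound BODIPY-GDP is released from Rap1B; % of control where 0% means no effect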
How it was run: (§1)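 Rap1B-BODIPY-GDP 250 nM + GDP 50 uM; cpds 7-pt, final 9.74 nM–152 uM (activator mode) or from 7.32 nM upwards (inhibitor mode); RT; FI 480/540 nm at 5 and 30 min, then ± cAMP, reread.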

[4] = biological target: Rap guanine nucleotide exchange factor 3 (Homo sapiens) (UniProt O95398); experiment: Counterscreen qHTS for agonist of cAMP-regulated guanine nucleotide exchange factor 3 (EPAC1) (AID 1645889); further: nearly all actives have a fitted effect of over 40% in size; further: potency means the concentration at half of the fitted maximal effect; on activation: % of control where 0% means no effect
How it was run: as §1

Chain of Rap guanine nucleotide exchange factor 3 (Homo sapiens) (O95398 whole entry, looked up): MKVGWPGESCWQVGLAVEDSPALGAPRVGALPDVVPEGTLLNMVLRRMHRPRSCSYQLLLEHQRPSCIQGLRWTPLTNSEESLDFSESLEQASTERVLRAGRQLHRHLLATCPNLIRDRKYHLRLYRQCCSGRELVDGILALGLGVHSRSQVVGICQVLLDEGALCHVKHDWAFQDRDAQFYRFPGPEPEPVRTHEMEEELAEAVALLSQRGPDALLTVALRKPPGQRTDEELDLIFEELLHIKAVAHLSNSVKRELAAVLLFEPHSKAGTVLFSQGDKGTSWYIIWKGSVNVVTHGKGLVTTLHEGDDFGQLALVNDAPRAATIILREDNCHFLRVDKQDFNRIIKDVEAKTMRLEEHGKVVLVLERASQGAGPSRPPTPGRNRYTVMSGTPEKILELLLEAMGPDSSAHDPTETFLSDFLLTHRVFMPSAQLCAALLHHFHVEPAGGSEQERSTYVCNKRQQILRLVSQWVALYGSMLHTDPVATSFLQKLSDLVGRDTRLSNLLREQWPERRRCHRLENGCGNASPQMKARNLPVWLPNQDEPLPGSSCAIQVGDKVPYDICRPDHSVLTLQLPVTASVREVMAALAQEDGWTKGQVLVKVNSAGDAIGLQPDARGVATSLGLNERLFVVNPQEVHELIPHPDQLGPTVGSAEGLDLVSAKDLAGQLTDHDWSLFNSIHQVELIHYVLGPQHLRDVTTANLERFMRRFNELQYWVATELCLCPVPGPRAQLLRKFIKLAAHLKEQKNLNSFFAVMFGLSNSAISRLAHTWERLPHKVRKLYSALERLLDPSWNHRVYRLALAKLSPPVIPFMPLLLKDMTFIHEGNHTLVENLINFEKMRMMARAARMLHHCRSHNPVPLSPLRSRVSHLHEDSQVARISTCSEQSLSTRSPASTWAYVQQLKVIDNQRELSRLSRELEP

CCC(=O)OC1CC(C)N(C(=O)c2ccccc2)c2ccc(C)cc21 (stereo not given)
inactive: Potency [1] | Potency [2] | Potency [3] | Potency [4]

CCOC(=O)C1Oc2ccccc2C(c2ccc(F)cc2)=C1C(=O)OC (stereo not given)
inactive: Potency [1] | Potency [2] | activity change, negative = inhibition [3] -24.6% [at 30.8 µM] | activation [4] 13.2% [at 30.8 µM]

Cc1ccc(C2N(c3ccc(Cl)cc3)C(=O)N3CCCN23)cc1 (stereo not given)
inactive: Potency [1] | Potency [2] | Potency [3] | Potency [4]

C=C1SC(Nc2c(C)cc(C)cc2C)=NC12CCCCC2
inactive: Potency [1] | Potency [2] | Potency [3] | Potency [4]

Cc1ccc(O)c(C(=O)c2cc(C#N)c(=O)n(-c3nccs3)c2)c1
active: Potency [2] 100 µM | Potency [4] 35.5 µM
inactive: Potency [1] | Potency [3]

CCCCC1=C(C(=O)OCC)C(C(=O)OCC)Oc2ccccc21 (stereo not given)
inactive: Potency [1] | Potency [2] | Potency [3] | Potency [4]

CC1(C(=O)Nc2ccc3c(c2)OCO3)CCN1Cc1cccc2c1OCO2 (stereo not given)
inactive: Potency [1] | Potency [2] | activity change, negative = inhibition [3] -9.44% [at 30.8 µM] | activation [4] 19.3% [at 30.8 µM]

CC1CN(c2nc(-c3ccccc3)nc3ccccc23)CC(C)O1 (stereo not given)
inactive: Potency [1] | Potency [2] | activity change, negative = inhibition [3] 3.46% [at 30.8 µM] | activation [4] 21.3% [at 30.8 µM]

COC(=O)c1ccc2nc(-c3ccc(F)cc3)c(CC3CCCCC3)n2c1
inactive: Potency [1] | Potency [2] | activity change, negative = inhibition [3] -8.86% [at 30.8 µM] | activation [4] 6.82% [at 30.8 µM]

COCCN(CCOC)Cc1cc(=O)oc2cc(C)cc(C)c12
inactive: Potency [1] | Potency [2] | Potency [3] | Potency [4]

CC1CN(c2nc3ccccc3cc2-c2ccccc2)CC(C)O1 (stereo not given)
inactive: Potency [1] | Potency [2] | Potency [3] | Potency [4]

CC(C)CN(C(=O)c1ccco1)c1nc2ccccc2s1
inactive: Potency [1] | Potency [2] | Potency [3] | Potency [4]

O=C(/C=C/c1cccc(Cl)c1Cl)OCC(=O)N1CCOCC1
inactive: Potency [1] | Potency [2] | Potency [3] | Potency [4]

COc1ccc(NS(=O)(=O)c2ccc(S(=O)(=O)N3CCCC3)cc2)cc1
inactive: Potency [1] | Potency [2] | activity change, negative = inhibition [3] -8.86% [at 30.8 µM] | activation [4] 24.5% [at 30.8 µM]

O=C(Cc1c(F)cccc1Cl)Nc1ccc(S(=O)(=O)Nc2nccs2)cc1
inactive: Potency [1] | Potency [2] | activity change, negative = inhibition [3] 4.41% [at 30.8 µM] | activation [4] 17.6% [at 30.8 µM]
